From PubChem
In the library only some 4.2% were active in any assay of this set; here they are far more common.
Wnt act: activates Wnt/beta-catenin signaling in a reporter cell assay; activator, plate reader; activation, % at 9.35 µM; 1.2% of 300,000 active; AID 743398; in the data active means activation above about 30%, passing the limit was not always enough; inconclusive means no clear call, values can overlap the other calls;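 further: 0% = neutral control wells and 100% = positive control wells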
AHR act: activates the human aryl hydrocarbon receptor; P35869; AHR-responsive luciferase reporter cells, luminescence; activation, % at 5 µM; 2.5% of 320,000 active; in the data active means activation above about 47%;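 further: 0% = vehicle wells and 100% = reference agonist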
esBAF inh: SWI/SNF esBAF complex inhibition; mouse ES cells, Bmi1-luciferase knock-in reporter, 24 h; 100% = twice the neutral-well signal; reporter increase, % at 12.5 µM; AID 602393; 2% of 350,000 active; in the data active means activation above about 40%; inconclusive means no clear call, values can overlap the other calls;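 further: 0% = median of the plate's neutral control wells and 100% = double that signal; a rise in the Bmi1 reporter signal indicates esBAF inhibition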
MITF TRPM1 HTS: activators of MITF-driven TRPM1 promoter activity in SK-MEL-5 cells | SK-MEL-5 TRPM1-promoter luciferase, 24 h; % of positive control, neutral wells = 0 | activation, % at 12.5 µM | 0.75% of 300,000 active;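 active means mean activation of at least 80% with every replicate also reaching 80%; inconclusive means mean reaches 80% but some replicate falls short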;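 further: 0% = neutral control wells and 100% = parthenolide positive control wells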
GAA850 FXN act: frataxin GAA850 promoter activation; HEK293 lucGAA850 FXN promoter luciferase reporter, 24 h; percent of 10 µM SAHA response; activation, % at 6 µM; 0.56% of 360,000 active; AID 540364;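 active means activation above the average of all compounds screened plus 3 SD, cutoff fixed separately per campaign, cut at about 7.5% in these data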;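 further: 0% = DMSO wells and 100% = 10 µM SAHA wells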
Starred values were filed as active, the others as inactive; ? = inconclusive; . = no result given.

SMILES | Wnt act | AHR act | esBAF inh | MITF TRPM1 HTS | GAA850 FXN act
CCCC(=O)Nc1ccc2c(c1)C(=O)N(C)C[C@@H](OC)[C@H](C)CN(C(=O)CN(C)C)[C@@H](C)CO2 | . | . | -2 | . | .
CCn1c(O)c(N=NC(=O)CNc2cccc(C)c2)c2ccccc21 | . | 26 | . | 3 | 2
O=C(NN1C(=O)c2cc(Br)ccc2NC1c1cc(Br)cc(Br)c1O)c1ccncc1 (configuration not stated) | . | 56* | . | -8 | 1
C[C@@H]1CN([C@@H](C)CO)C(=O)c2cc(C#C[C@@H](C)O)cnc2O[C@@H]1CN(C)C(=O)Nc1ccc(F)cc1 | . | . | 3 | . | .
COCCCNC(=S)NNC(=O)c1csc(C)n1 | 41* | 1 | -5 | -12 | -1
O=C(CC(F)(F)F)N1C[C@@H]2[C@H](c3ccccc31)[C@@H](CO)N2C(=O)Cc1cccnc1 | . | . | 0 | . | .
O=C(Nc1nnc(-c2ccccc2)o1)c1nc2ccccc2s1 | 1 | 2 | -1 | 3 | 1
CCc1noc(N)c1C(=O)Nc1ccc(Cl)cc1 | -1 | 76* | -3 | 8 | 1
Cc1ccsc1C(=O)OCc1cc(=O)n2ccsc2n1 | 54* | -1 | -9 | 77 | 0
COc1ccc(C(=O)Nc2nnc(-c3ccc(F)cc3)s2)c(OC)c1 | -2 | . | 4 | -1 | 0
CC(=O)Nc1nc(-c2ccc3c(c2)OCO3)cs1 | 53* | 42 | 39 | 65 | 3
c1ccc(OCCNc2ccn3nc(-c4ccccc4)cc3n2)cc1 | 16 | . | 53* | . | 4
O=C(Nc1cnc2ccccc2c1)c1cccc(-n2cnnn2)c1 | . | 59* | 14 | . | 2
CS(=O)(=O)c1ccc2nc(NC(=O)CS(=O)(=O)Cc3ccccc3)sc2c1 | 0 | 7 | . | 8 | 2
CCOC(=O)c1c(C)n(C)c2ccc(OC)c([N+](=O)[O-])c12 | -10 | 55* | -3 | 0 | 3
CC1CCN(C(=O)/C=C/c2ccc(C(C)(C)C)cc2)CC1 | 5 | 5 | . | 27 | 3
COc1ccc(Nc2nc(N)nc(CSC(=S)N3CCN(C)CC3)n2)cc1 | 3 | 17 | 31 | 1 | 3
COc1cc(C(O)c2nc(-c3ccc4ccccc4c3)cs2)ccc1F (configuration not stated) | 2 | . | 21 | . | 2
CC(C)CN1CCC(=O)N(CCSc2ccccc2)CC1 | 42* | 8 | 7 | 73 | 6
COc1ccc(OC)c(Nc2nc(N(C)c3ccccc3)nc(N)c2[N+](=O)[O-])c1 | 5 | 6 | -10 | -16 | 6
O=C(NC1CCC(O)CC1)c1ccc2c(c1)S(=O)(=O)N=C1CCCCCN12 (configuration not stated) | -1 | 3 | 46* | 17 | 1
C[C@@H]1CN([C@H](C)CO)C(=O)Cc2cc(NC(=O)Cn3cnnn3)ccc2O[C@H]1CN(C)S(=O)(=O)c1cn(C)cn1 | . | . | -1 | . | .
CCCN(C)C[C@H]1Oc2cc(C#CCOC)ccc2S(=O)(=O)N([C@@H](C)CO)C[C@H]1C | . | . | 0 | . | .
O=C(C[n+]1cc(-c2ccc(F)cc2)n2c1CCC2)c1cccs1 | -2 | 5 | 46* | . | 5
CSc1nc2sc(-c3ccccc3)cc2c(=O)n1N | . | 7 | 57* | 15 | 3
SMILES | Wnt act | AHR act | esBAF inh | MITF TRPM1 HTS | GAA850 FXN act
CN(C)C(=O)C[C@@H]1C=C[C@H](NS(=O)(=O)c2ccccc2)[C@@H](CO)O1 | . | . | 2 | . | .
Cc1cc(C)n2ncc(/C(N)=N/OC(=O)c3ccccc3F)c2n1 | 38* | 25 | . | ? | 4
N#C/C(=N\Nc1ccccc1)C(=N)N1CCCCCC1 | 42* | 14 | 16 | 56 | 3
O=C(COC(=O)c1c(F)cccc1Cl)NC1CCCC1 | 3 | -1 | 50* | 29 | 5
CCOC(=O)c1[nH]c2ccc(OC)cc2c1NC(=O)c1ccc(OC)c(OC)c1 | -2 | 3 | . | 22 | 2
CNC[C@@H]1Oc2ccc(NS(=O)(=O)c3ccc(Cl)cc3)cc2CC(=O)N([C@H](C)CO)C[C@H]1C | . | . | -4 | . | .
S=C(NCC1CCCO1)Nc1ccc(Cl)cc1 (configuration not stated) | 4 | 4 | . | 6 | 2
